PubChem BioAssay (Tox21)
Records with an inconclusive call do not appear. The source made the active and inactive calls. The call rests on the fitted dose curve; in most records, active means well fitted cell-killing curve with a large enough effect in the repeat runs; inconclusive means weak or mixed curves, or effect the other way; inactive means flat fitted curve, though single readings scatter.

assay: qHTS RealTime-Glo MT Cell Viability Assay in HEK293 cells - 0 hour (AID 1224880); settings: RealTime-Glo luminescence; series mostly up to 76.8 µM; activity change, negative = cytotoxicity: at the top concentration; further: top concentration of the series differs between compounds; nearly all actives have a fitted effect of over 45% in size
Description: U.S. Tox21 Program National Center for Advancing Translational Sciences [NCATS] NIH Chemical Genomics Center [NCGC] U.S. Environmental Protection Agency [EPA] National Institutes of Environmental Health Sciences [NIEHS] National Toxicology Program [NTP] U.S. Food and Drug Administration [FDA] Tox21 Assay Overview: Measure of cell viability is critical in the cell-base assay. Analysis of cell viability is necessary for the characterization of cell responses to cytotoxic drugs and environmental stress. A RealTime-Glo MT Cell Viability Assay to monitor cell viability in real time of continues cell culture during 40 hours of compound treatment was used to screen Tox21 10K library compounds in Hek293 cells. The RealTime-Glo MT Cell Viability Assay is a nonlytic, homogeneous, bioluminescent method to measure cell viability in real time using a simple, plate-based method. The assay involves adding NanoLuc luciferase and a cell-permeant prosubstrate to cells in culture. Viable cells reduce the proprietary prosubstrate to generate a substrate for NanoLuc luciferase. This substrate diffuses from cells into the surrounding culture medium, where it is rapidly used by the NanoLuc Enzyme to produce a luminescent signal. The signal correlates with the number of viable cells, making the assay well suited for cytotoxicity studies.
Tox21 Assay Protocol Summary: The mixture of Hek293 cell suspension and reagents were dispensed at 600cells/6 ul/well in 1536-well tissue culture treated black solid bottom plates using a Multidrop dispenser. After the assay plates were incubated at a 37 C/5% CO2 incubator for 5 hours, 23 nL of compounds dissolved in DMSO, positive and negative controls was transferred to the assay plate by a pintool work station. The plates were incubated at 37 C for 40 hours. The luminescence intensity were measured at 0h, 8h, 16h, 24h, 32h and 40h time points using ViewLux plate reader during compound treatment.
On the % scale 0 is the no-effect control and ±100 the full control effect.

Question: Which “activity change, negative = cytotoxicity” value does the source give for `CCOc1ccc(NC(N)=O)cc1` here?
Answer: The value was 6.77% (inactive).

Question: Which “activity change, negative = cytotoxicity” value does the source give for `O=C1CCCCC1C1CCCCC1` (stereo not given) here?
Answer: Its value is 1.73% (inactive).

Question: For `CC(C)CC(=O)OCc1ccccc1`, which “activity change, negative = cytotoxicity” value is on record?
Answer: Its value is 4.95% (inactive).

Question: With `O=c1[nH]cnc2c1ncn2[C@@H]1O[C@H](CO)[C@@H](O)[C@H]1O` as the compound, how does the “activity change, negative = cytotoxicity” value read?
Answer: Its value is 10.4% [at 35.3 µM] (inactive).

Question: For `Cc1ccc([N+](=O)[O-])c(N)c1`, which “activity change, negative = cytotoxicity” value is on record?
Answer: Its value is -2.82% (inactive).

Question: For `CCCCC(CC)COC(=O)COc1cc(Cl)c(Cl)cc1Cl` (stereo not given), which “activity change, negative = cytotoxicity” value is on record?
Answer: The value was -17.5% (inactive).

Question: For `O=C1N(c2ccccc2)c2ccccc2C1(Cc1ccncc1)Cc1ccncc1`, which “activity change, negative = cytotoxicity” value is on record?
Answer: Its value is -0.0515% [at 35.3 µM] (inactive).

Question: With `O=S(=O)(O)C(F)(F)F` as the compound, how does the “activity change, negative = cytotoxicity” value read?
Answer: The value was -2.42% (inactive).

Question: Which “activity change, negative = cytotoxicity” value does the source give for `O=C(O)c1cccc(Cl)c1Cl` here?
Answer: The value was -14.4% (inactive).

Question: For `Cc1onc(-c2ccccc2)c1C(=O)Cl`, which “activity change, negative = cytotoxicity” value is on record?
Answer: The value was -3.35% [at 35.3 µM] (inactive).

Question: With `Cc1c(-c2ccccc2)oc2c(C(=O)OCCN3CCCCC3)cccc2c1=O` as the compound, how does the “activity change, negative = cytotoxicity” value read?
Answer: The value was -5.59% [at 35.3 µM] (inactive).

Question: Which “activity change, negative = cytotoxicity” value does the source give for `CCCN(CCC)C(=O)C(CCC(=O)O)NC(=O)c1ccccc1` (stereo not given) here?
Answer: Its value is -3.88% [at 35.3 µM] (inactive).

Question: For `CCC(=O)Nc1ccc(O)cc1`, which “activity change, negative = cytotoxicity” value is on record?
Answer: The value was 13.4% [at 35.3 µM] (inactive).

Question: Which “activity change, negative = cytotoxicity” value does the source give for `CC(=O)OC(C)OC(C)=O` here?
Answer: The value was -0.796% (inactive).

Question: With `CCOC(=O)C1CC(=O)C(=C(O)C2CC2)C(=O)C1` (stereo not given) as the compound, how does the “activity change, negative = cytotoxicity” value read?
Answer: The value was 8.26% (inactive).

Question: Which “activity change, negative = cytotoxicity” value does the source give for `C=CCCCCCCCCO` here?
Answer: The value was -1.73% (inactive).

Question: For `CS(=O)(=O)c1ccc([C@@H](O)[C@@H](CF)NC(=O)C(Cl)Cl)cc1`, which “activity change, negative = cytotoxicity” value is on record?
Answer: Its value is 0.306% [at 35.3 µM] (inactive).

Question: With `CN1CCN(C2=Nc3ccccc3Oc3ccc(Cl)cc32)CC1` as the compound, how does the “activity change, negative = cytotoxicity” value read?
Answer: Its value is 17.7% [at 35.3 µM] (inactive).

Question: For `OCCN1CCN(CCO)CC1`, which “activity change, negative = cytotoxicity” value is on record?
Answer: Its value is 2.39% (inactive).

Question: For `N#Cc1ccc(C(c2ccc(C#N)cc2)n2cncn2)cc1`, which “activity change, negative = cytotoxicity” value is on record?
Answer: Its value is 0.906% [at 35.3 µM] (inactive).

Question: With `CCOc1ccc2nc(N)sc2c1` as the compound, how does the “activity change, negative = cytotoxicity” value read?
Answer: Its value is 3.27% (inactive).

Question: Which “activity change, negative = cytotoxicity” value does the source give for `Oc1ccccc1C=NCc1ccccc1` here?
Answer: Its value is -7.34% [at 35.3 µM] (inactive).

Question: With `COc1cc(N)c(Cl)cc1C(=O)NC1CCN(Cc2ccccc2)CC1` as the compound, how does the “activity change, negative = cytotoxicity” value read?
Answer: The value was -3.69% [at 35.3 µM] (inactive).

Question: With `Cc1cccc(C)c1NC(=O)CN1CCCCCC1` as the compound, how does the “activity change, negative = cytotoxicity” value read?
Answer: The value was -7.68% [at 35.3 µM] (inactive).

Question: With `COC(=O)C(C)O` (stereo not given) as the compound, how does the “activity change, negative = cytotoxicity” value read?
Answer: The value was 0.537% (inactive).

Question: Which “activity change, negative = cytotoxicity” value does the source give for `C[C@@H](N)C(=O)O` here?
Answer: The value was -1.62% [at 35.3 µM] (inactive).

Question: Which “activity change, negative = cytotoxicity” value does the source give for `Cc1nc(-c2ccccn2)ncc1C(=O)Nn1cc(C)c2cc(F)ccc21` here?
Answer: The value was 1.21% (inactive).

Question: For `CC(C)Nc1nc(N)nc(Cl)n1`, which “activity change, negative = cytotoxicity” value is on record?
Answer: Its value is -0.439% (inactive).

Question: Which “activity change, negative = cytotoxicity” value does the source give for `Cc1cc2c(s1)Nc1ccccc1N=C2N1CCN(C)CC1` here?
Answer: The value was -0.708% [at 35.3 µM] (inactive).

Question: For `CCCS(=O)c1ccc2nc(NC(=O)OC)[nH]c2c1` (stereo not given), which “activity change, negative = cytotoxicity” value is on record?
Answer: The value was 1.38% [at 35.3 µM] (inactive).

Question: With `Nc1ccc(Oc2ccc(N)c(N)c2)cc1` as the compound, how does the “activity change, negative = cytotoxicity” value read?
Answer: Its value is -4.34% (inactive).

Question: For `Cn1cnc2c(F)c(Nc3ccc(Br)cc3Cl)c(C(=O)NOCCO)cc21`, which “activity change, negative = cytotoxicity” value is on record?
Answer: Its value is 3.17% [at 35.3 µM] (inactive).

Question: With `CCCCCCCCCC/C=C/C#N` as the compound, how does the “activity change, negative = cytotoxicity” value read?
Answer: The value was -2.06% (inactive).

Question: With `N#CSCC(=O)O` as the compound, how does the “activity change, negative = cytotoxicity” value read?
Answer: Its value is 2.74% [at 35.3 µM] (inactive).

Question: Which “activity change, negative = cytotoxicity” value does the source give for `CC(C)=CCCC(C)CCOC=O` (stereo not given) here?
Answer: Its value is -0.997% (inactive).

Question: With `O=C(O)[C@@H]1CSCN1` as the compound, how does the “activity change, negative = cytotoxicity” value read?
Answer: Its value is -1.38% [at 35.3 µM] (inactive).

Question: With `CCCCCCC` as the compound, how does the “activity change, negative = cytotoxicity” value read?
Answer: Its value is -6.09% (inactive).

Question: With `CC1(C)C(=O)N(Cl)C(=O)N1Br` as the compound, how does the “activity change, negative = cytotoxicity” value read?
Answer: The value was 20% (inactive).

Question: Which “activity change, negative = cytotoxicity” value does the source give for `NC/C=C/C(=O)O` here?
Answer: Its value is 7.67% [at 35.3 µM] (inactive).

Question: For `CCCOCCC`, which “activity change, negative = cytotoxicity” value is on record?
Answer: Its value is 15.5% (inactive).
